Data published in PubChem BioAssay AID588525 (Broad Institute, 2011).
Entries with a potency or affinity are not part of this list. Inconclusive results are not listed. Values without a mark were called inactive. How the calls were made is not given here.

These compounds were tested against DNA topoisomerase I (Yersinia pestis CO92) (UniProt A0A2S9PM60) (assay: Yersinia topoisomerase I cleavage product accumulation – biochemical, Y. pestis CO92, cherry-pick, dose response (AID 588525)). Details: purified Y. pestis Topo-I, plate reader; series mostly up to 38 µM; activity (cleavage complex accumulation): at the top concentration.
DNA topoisomerase I (Yersinia pestis CO92), sequence (A0A2S9PM60 1-871): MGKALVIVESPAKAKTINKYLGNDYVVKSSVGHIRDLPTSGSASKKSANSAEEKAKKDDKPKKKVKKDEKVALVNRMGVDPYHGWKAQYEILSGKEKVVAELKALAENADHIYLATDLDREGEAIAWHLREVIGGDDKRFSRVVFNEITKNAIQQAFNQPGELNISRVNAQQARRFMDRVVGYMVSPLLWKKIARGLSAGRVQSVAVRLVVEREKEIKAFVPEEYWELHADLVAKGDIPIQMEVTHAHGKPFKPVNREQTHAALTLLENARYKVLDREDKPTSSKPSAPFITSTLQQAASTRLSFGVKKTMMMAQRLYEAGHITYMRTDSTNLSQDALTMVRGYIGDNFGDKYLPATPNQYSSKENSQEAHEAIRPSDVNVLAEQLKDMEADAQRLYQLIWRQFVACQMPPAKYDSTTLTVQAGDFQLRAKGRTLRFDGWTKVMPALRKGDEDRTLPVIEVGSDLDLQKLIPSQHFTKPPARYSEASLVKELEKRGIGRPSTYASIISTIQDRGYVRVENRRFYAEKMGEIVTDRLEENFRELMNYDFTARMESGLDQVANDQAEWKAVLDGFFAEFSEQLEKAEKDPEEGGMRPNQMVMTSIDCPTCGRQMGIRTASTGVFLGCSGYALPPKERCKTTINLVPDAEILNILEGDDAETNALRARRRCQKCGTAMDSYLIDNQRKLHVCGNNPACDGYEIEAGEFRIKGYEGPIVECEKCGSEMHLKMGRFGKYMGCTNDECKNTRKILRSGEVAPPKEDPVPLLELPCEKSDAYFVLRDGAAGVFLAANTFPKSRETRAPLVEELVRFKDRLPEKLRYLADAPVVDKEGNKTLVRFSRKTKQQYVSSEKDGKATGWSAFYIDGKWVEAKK

SMILES | activity (cleavage complex accumulation)
CCCCC(CC)COC(=O)c1ccccc1C(=O)OCC(CC)CCCC (centres undefined) | 20.7%
CCCCn1c(C)cc(C)c(S(=O)(=O)c2ccccc2C)c1=O | 30.2% [at 19.5 µM]
O=C(COc1c(Cl)cccc1Cl)Nc1ccccc1N1CCCC1 | 16.1%
CC(=O)c1ccccc1OCc1ccc(C(=O)c2ccccc2)cc1 | 36.3%
Cc1ccccc1OCC(=O)Nc1ccccc1N1CCCCC1 | 37%
CSc1ccccc1NC(=O)COC(=O)c1ccccc1Cc1ccccc1 | 37.9%
CCCCOC(=O)Nc1nnc(/C=C/c2ccc(OC)cc2)s1 | 33.7%
COc1ccccc1C(=O)NCCC(=O)N1CC=C(c2ccccc2)CC1 | 25.7%
O=C(Cc1ccccc1)CC(CC(=O)c1ccccc1)c1ccccc1 (centres undefined) | 40.3%
O=C(NCC1(c2ccccc2)CCCC1)C1(c2ccccc2)CCCC1 | 18.5%
CCCCCCCCN1[C@@H](CC(C)=O)c2cc(C(F)(F)F)ccc2S1(=O)=O | 24.3% [at 10 µM]
C[C@H]1CCC(=O)N([C@H](CSc2ccccc2)Cc2ccccc2)CC1 | 12%
CCCCN1CC(COCc2ccccc2)Oc2cccc(F)c2S1(=O)=O (centres undefined) | 28.1%
CC(C)OC(=O)C(C)(C)Oc1ccc(C(=O)c2ccc(Cl)cc2)cc1 | 20.1%
COC(=O)c1ccc(C2C(Oc3ccc(OC)cc3)C(=O)N2CCc2ccc(F)cc2)cc1 (centres undefined) | 19.9% [at 19.5 µM]
Cc1cc(NC(=O)C(C)SCC(=O)N(C)CC(=O)Nc2ccc(F)cc2)no1 (centres undefined) | 16.3%
Cc1ccc2c(Cl)c(C)c(N3CCCCC3)nc2n1 | 24.9% [at 10 µM]
O=C(NCCn1cc(SCc2ccccc2)c2ccccc21)c1ccccc1F | 26.2% [at 5 µM]
Cc1ccc(CSc2nc3c(c(N(C)C)n2)CCCC3)cc1 | 9.99%
COc1ccc(C2CC(c3ccccc3)=NN2C(=O)COC(=O)c2cccc(S(=O)(=O)N3CCOCC3)c2)cc1 (centres undefined) | 40.6% [at 10 µM]
O=C(OCc1ccccc1)N1CCC2CC1c1c(Cl)cccc12 (centres undefined) | 34.9%
C#CCN(C[C@@H](CC(C)C)NC(=O)OC(C)(C)C)S(=O)(=O)c1ccc(Br)cc1F | 15.2%
CC1CCN(c2oc(Cc3cccc4ccccc34)nc2C#N)CC1 | 22.8%
O=C(COC(=O)CCC1CCCC1)Nc1ccccc1Sc1ccccc1 | 34.9%
